# Reference: article PMC11062922 (Nature Chemical Biology, 2023)
# Read-outs that look alike come from different tables or passages of the source.
# How the values were obtained:
# Set-up in all cases: species or system human, MV4-11 + K-562 + COLO205 + SK-N-BE2 + OVCAR-8
# ACVR1B = details: read-out: apparent Kd; compound concentrations:100 nM and 1000 nM (sheet 'Samples'); n = 1
# TGFBR1 = details: read-out: apparent Kd; compound concentrations:100 nM and 1000 nM (sheet 'Samples'); n = 1
# ACVR2B = details: read-out: apparent Kd, compound concentrations: 100 nM and 1000 nM (sheet 'Samples'), n = 1
# DCTPP1 = details: read-out: apparent Kd; compound concentrations: 100 nM and 1000 nM (sheet 'Samples'), CATDS: 0.10861575043791701; n = 1
# EGFR = details: read-out: apparent Kd; compound concentrations: 100 nM and 1000 nM (sheet 'Samples'), CATDS: 0.49201381458362498; n = 1
# EPHA5 = details: read-out: apparent Kd; compound concentrations: 100 nM and 1000 nM (sheet 'Samples'), CATDS: 0.108805216819128; n = 1
# EPHB4 = details: read-out: apparent Kd; compound concentrations: 100 nM and 1000 nM (sheet 'Samples'), CATDS: 0.19010178021007501; n = 1
# PRKD1 = details: read-out: apparent Kd; compound concentrations: 100 nM and 1000 nM (sheet 'Samples'), CATDS: 0.12094331971113; n = 1
# RET = details: read-out: apparent Kd; compound concentrations: 100 nM and 1000 nM (sheet 'Samples'), CATDS: 0.16960231572365; n = 1
# PRKD2 = details: read-out: apparent Kd; compound concentrations:100 nM and 1000 nM (sheet 'Samples'); n = 1
# PRKD3 = details: read-out: apparent Kd; compound concentrations:100 nM and 1000 nM (sheet 'Samples'); n = 1
# DJA1 = test system: T1, DJA1; details: read-out: apparent Kd; compound concentrations:100 nM and 1000 nM (sheet 'Samples'); n = 1
# T1 construct: gene DNAJA1
# FYN = details: read-out: apparent Kd; compound concentrations:100 nM and 1000 nM (sheet 'Samples'); n = 1
# PIK3CA = details: read-out: apparent Kd; compound concentrations:100 nM and 1000 nM (sheet 'Samples'); n = 1
# PIK3CD = details: read-out: apparent Kd, n = 1
# STK16 = details: read-out: apparent Kd; compound concentrations:100 nM and 1000 nM (sheet 'Samples'); n = 1
# ACVR1 = details: read-out: apparent Kd, n = 1
# DDR2 = details: read-out: apparent Kd; compound concentrations: 100 nM and 1000 nM (sheet 'Samples'), CATDS: 0.13771295119314; n = 1
# PDGFRB = details: read-out: apparent Kd, compound concentrations: 100 nM and 1000 nM (sheet 'Samples'), n = 1
# RIPK2 = details: read-out: apparent Kd; compound concentrations: 100 nM and 1000 nM (sheet 'Samples'), CATDS: 0.21478363135213999; n = 1
# PI4KB = details: read-out: apparent Kd; compound concentrations: 100 nM and 1000 nM (sheet 'Samples'), CATDS: 0.57979233132980301; n = 1
# CDK4 = details: read-out: apparent Kd; compound concentrations:100 nM and 1000 nM (sheet 'Samples'); n = 1
# TP53RK = details: read-out: apparent Kd; compound concentrations:100 nM and 1000 nM (sheet 'Samples'); n = 1
# ADCK3 = details: read-out: apparent Kd; compound concentrations:100 nM and 1000 nM (sheet 'Samples'); n = 1
# BTK = details: read-out: apparent Kd; compound concentrations: 100 nM and 1000 nM (sheet 'Samples'), CATDS: 0.33731493843611998; n = 1
# JAK2 = details: read-out: apparent Kd; compound concentrations:100 nM and 1000 nM (sheet 'Samples'); n = 1
# PIK3C3 = details: read-out: apparent Kd; compound concentrations:100 nM and 1000 nM (sheet 'Samples'); n = 1
# TEC = details: read-out: apparent Kd; compound concentrations:100 nM and 1000 nM (sheet 'Samples'); n = 1
# ZAK = details: read-out: apparent Kd; compound concentrations:100 nM and 1000 nM (sheet 'Samples'); n = 1
# ADCK1 = details: read-out: apparent Kd; compound concentrations: 100 nM and 1000 nM (sheet 'Samples'), CATDS: 0.14545775949077999; n = 1
# CAMK4 = details: read-out: apparent Kd; compound concentrations: 100 nM and 1000 nM (sheet 'Samples'), CATDS: 0.15107138054909999; n = 1
# FLT3 = details: read-out: apparent Kd; compound concentrations: 100 nM and 1000 nM (sheet 'Samples'), CATDS: 0.830735386752396; n = 1
# MAP2K2 = details: read-out: apparent Kd; compound concentrations: 100 nM and 1000 nM (sheet 'Samples'), CATDS: 0.139234608718731; n = 1
# CLK1 = details: read-out: apparent Kd; compound concentrations:100 nM and 1000 nM (sheet 'Samples'); n = 1
# CLK2 = details: read-out: apparent Kd; compound concentrations:100 nM and 1000 nM (sheet 'Samples'); n = 1
# CLK4 = details: read-out: apparent Kd; compound concentrations:100 nM and 1000 nM (sheet 'Samples'); n = 1
# FER = details: read-out: apparent Kd; compound concentrations:100 nM and 1000 nM (sheet 'Samples'); n = 1
# IGF1R = details: read-out: apparent Kd; compound concentrations:100 nM and 1000 nM (sheet 'Samples'); n = 1
# INSR = details: read-out: apparent Kd; compound concentrations:100 nM and 1000 nM (sheet 'Samples'); n = 1
# PLK1 = details: read-out: apparent Kd; compound concentrations:100 nM and 1000 nM (sheet 'Samples'); n = 1
# [1] = compound concentrations:100 nM and 1000 nM (sheet 'Samples')
structure (smiles),measurement,setting,value
O=C(c1ccc(-c2cc(-c3c[nH]nc3-c3ccccn3)ccn2)cc1)N1CCOCC1 [GW812171X],potency estimated from few doses,ACVR1B,119 nM
same,potency estimated from few doses,TGFBR1,67.6 nM
COc1cc2ncnc(Nc3cccc(Cl)c3F)c2cc1O[C@H]1CC[C@@]2(CC1)NCCNC2=O [BI00113608],potency estimated from few doses,ACVR2B; CATDS: 0.10934684571165,1660 nM
same,potency estimated from few doses,DCTPP1,1700 nM
same,potency estimated from few doses,EGFR,85.3 nM
same,potency estimated from few doses,EPHA5,1690 nM
same,potency estimated from few doses,EPHB4,421 nM
same,potency estimated from few doses,PRKD1,1220 nM
same,potency estimated from few doses,RET,534 nM
Cc1cccc(-c2cc(Nc3ccncc3)c3ccccc3n2)n1 [GSK223675A],potency estimated from few doses,ACVR1B,21.7 nM
same,potency estimated from few doses,PRKD2,293 nM
same,potency estimated from few doses,PRKD3,590 nM
Clc1cccc(-c2nc(Nc3ccncc3)c3ccccc3n2)c1 [GW873004X],potency estimated from few doses,ACVR1B,843 nM
same,potency estimated from few doses,DJA1,2180 nM
same,potency estimated from few doses,FYN,937 nM
same,potency estimated from few doses,PIK3CA,222 nM
same,potency estimated from few doses,PIK3CD; [1],106 nM
same,potency estimated from few doses,STK16,1400 nM
COC(=O)c1cncc(/C=C/c2c(C)cc(O)cc2C)c1 [GW406731X],potency estimated from few doses,"ACVR1; compound concentrations: 100 nM and 1000 nM (sheet 'Samples'), CATDS: 0.26070115141914502",403 nM
same,potency estimated from few doses,DDR2,2520 nM
same,potency estimated from few doses,PDGFRB; CATDS: 0.14028775258346299,2330 nM
same,potency estimated from few doses,"PIK3CD; compound concentrations: 100 nM and 1000 nM (sheet 'Samples'), CATDS: 0.471997589985167",143 nM
same,potency estimated from few doses,RIPK2,621 nM
CNc1ncnc2[nH]ncc12 [SKF-18355],potency estimated from few doses,ACVR2B; CATDS: 0.43951319986121201,1910 nM
same,potency estimated from few doses,PI4KB,1080 nM
CN1C(=O)[C@@H](NC(=O)c2cc(Cc3ccccc3)on2)COc2ccccc21 [GSK481],potency estimated from few doses,ACVR1; [1],1270 nM
same,potency estimated from few doses,CDK4,1980 nM
same,potency estimated from few doses,TP53RK,2040 nM
C=CC(=O)Nc1cc(-n2c(=O)ccc3cnc4ccc(-c5ccc(NS(C)(=O)=O)cc5)cc4c32)ccc1C [BMX-IN-1],potency estimated from few doses,ADCK3,1160 nM
same,potency estimated from few doses,BTK,186 nM
same,potency estimated from few doses,JAK2,466 nM
same,potency estimated from few doses,PIK3C3,1530 nM
same,potency estimated from few doses,TEC,540 nM
same,potency estimated from few doses,ZAK,782 nM
COc1cc(Nc2ncc(-c3ccccc3)o2)cc(OC)c1 [GW631581B],potency estimated from few doses,ADCK1,1650 nM
same,potency estimated from few doses,CAMK4,1410 nM
same,potency estimated from few doses,FLT3,8.16 nM
same,potency estimated from few doses,MAP2K2,2010 nM
same,potency estimated from few doses,PDGFRB; CATDS: 0.32052418925239901,85.4 nM
CNC(=O)c1c(F)cccc1Nc1nc(Nc2cc3c(cc2OC)CCN3C(=O)CN(C)C)nc2[nH]ccc12 [GSK1838705],potency estimated from few doses,ADCK3,1340 nM
same,potency estimated from few doses,CLK1,376 nM
same,potency estimated from few doses,CLK2,600 nM
same,potency estimated from few doses,CLK4,137 nM
same,potency estimated from few doses,FER,133 nM
same,potency estimated from few doses,IGF1R,1130 nM
same,potency estimated from few doses,INSR,759 nM
same,potency estimated from few doses,PIK3CA,176 nM
same,potency estimated from few doses,PLK1,2350 nM
